Screening results deposited in PubChem by several laboratories.
An excerpt weighted towards active compounds, which were near 2.8% of everything screened.
PG9 Ab binder – binds the HIV-1 gp120 antibody PG9. TR-FRET gp120-PG9 antibody binding. inhibition, % at 6.7 µM. AID 624416. 360,000 compounds, 0.43% hits; in the data active = inhibition above about 8.5%
PP5 inh – PP5 (human) phosphatase inhibition; P53041; 320,000 compounds, 0.18% hits; purified PP5c, OMFP substrate fluorescence; inhibition, % at 6.7 µM;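 active = inhibition above the campaign's mean inhibition across all tested compounds plus 3 SD, cut at about 9.5% in these data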;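 note: 0% = DMSO only and 100% = 100 µM cantharidin control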
PP1 counter – PP1-alpha (human) inhibition in PP5 counter-screen | purified PP1alpha, OMFP fluorescence | P62136 | inhibition, % at 6.7 µM | 320,000 compounds, 0.9% hits;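 active = inhibition above the mean inhibition of all tested compounds plus 3 SD, computed separately for each screening campaign, cut at about 15% in these data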
GASC-1 inh – blocks human GASC-1 demethylase activity | GST-JMJD2C(1-420) H3K9me3 demethylation, DELFIA europium | inhibition, % at 2.35 µM | 330,000 compounds, 0.069% hits | Q9H3R0 | AID 2099;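 active = more than half of a compound's replicate wells show inhibition beyond 50%, single wells judged on their own value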;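 note: signal counts dimethyl H3K9 product captured on neutravidin plate; 0% = median of DMSO wells and 100% = 0.3 times that DMSO median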
Rev-erbA mod – modulates human Rev-erb alpha binding to DNA | P20393 | Rev-erbα–FITC-DNA binding, fluorescence polarization, 90 min | activity, % at 10 µM | 370,000 compounds, 0.79% hits;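 active = activity above about 14%, limit read from the data; passing the limit was not always enough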;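 note: 0% = DMSO wells with 35 nM protein and 100% = DMSO wells with 750 nM protein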
KLK7 zymogen act – proKLK7 (human) activation, primary screen. P49862. purified proKLK7, EDANS-DABCYL substrate fluorescence; 100% is mature enzyme control, 0% vehicle. activation, % at 7 µM. 370,000 compounds, 0.9% hits. AID 652039;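 active = activation above the mean of all tested compounds plus 3 SD, computed per campaign excluding outliers beyond control limits, cut at about 13% in these data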
Target sequence (P49862 whole entry, looked up): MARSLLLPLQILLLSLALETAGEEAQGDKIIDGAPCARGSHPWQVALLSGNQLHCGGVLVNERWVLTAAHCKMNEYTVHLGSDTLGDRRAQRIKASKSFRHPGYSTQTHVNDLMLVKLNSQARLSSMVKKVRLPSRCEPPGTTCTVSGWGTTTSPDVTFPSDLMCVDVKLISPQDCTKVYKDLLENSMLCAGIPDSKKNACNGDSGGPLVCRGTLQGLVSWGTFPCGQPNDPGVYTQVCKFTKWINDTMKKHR
KLK7 act conf – confirmation of human kallikrein-7 zymogen activators; 3,200 compounds, 68% hits; activation, % at 7 µM; shares compounds with KLK7 zymogen act; purified proKLK7, EDANS-DABCYL substrate fluorescence; scaled: vehicle 0, mature enzyme 100;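 active = activation, as change over the incubation, above the mean of all tested compounds plus 3 SD, cut at about 13% in these data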
EDANS-DABCYL int – optically interferes with EDANS-DABCYL signal, flagging KLK7 hits; shares compounds with KLK7 zymogen act; EDANS-DABCYL substrate fluorescence interference, no enzyme, 4 h; solvent 0%, active enzyme control 100%; activation, % at 7 µM; 3,200 compounds, 80% hits;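 active = activation above the all-compound mean plus 3 SD, ignoring values outside control-based bounds, cut at about 4.8% in these data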;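 note: value is the 4 h activation minus the activation read at time zero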
EDANS interf – optically interferes with EDANS-DABCYL fluorescence, kallikrein-7 activator counter-screen. EDANS-DABCYL peptide fluorescence interference, no enzyme. EC50, µM. AID 720493. 250 compounds, 20% hits. shares compounds with KLK7 zymogen act;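 active = compounds that raise the fluorescence signal in this interference counterscreen, with EC50 at or below 10 µM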;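 note: intact quenched peptide substrate alone read at 355 nm excitation and 520 nm emission; signal is fluorescence gain from T0 to T4 after four hours at room temperature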
* marks the source's active call; other numbers are inactive results; nt = not tested or not shown.

SMILES	PG9 Ab binder	PP5 inh	PP1 counter	GASC-1 inh	Rev-erbA mod	KLK7 zymogen act	KLK7 act conf	EDANS-DABCYL int	others
COc1ccc(/C=C/C(=O)c2c(O)cc(C)oc2=O)c(OC)c1	1	2	5	2	-1	1	nt	nt
CCOC(=O)c1c(NC(=O)CN2C(=O)NC3(CCCCC3C)C2=O)sc(C)c1C (stereo not drawn)	-2	3	8	23	5	0	nt	nt
O=C(Cn1c(-c2cncs2)nc2ccccc21)NC1CCCCC1	nt	nt	nt	nt	-6	-1	nt	nt
O=C1c2ccccc2/C(=C\c2ccc(Br)nc2)N1c1ccccc1	1	nt	nt	nt	-1	0	nt	nt
C#CCOCCOCCOCCNc1nc(N2CCOCC2)nc(N2CCN(C(=O)[C@H](Cc3cc4ccccc4[nH]3)n3cc([C@@H](N)CC(C)C)nn3)CC2)n1	nt	0	3	33	nt	nt	nt	nt
CCC1CCCCN1Cc1c(O)ccc2c(=O)c(-c3ccccc3OC)coc12 (stereo not drawn)	1	3	2	-5	-7	35*	51*	71*
O=C1COc2ccccc2C(c2nnnn2-c2ccc3ccccc3c2)N1C1CC1 (stereo not drawn)	nt	nt	nt	nt	-3	0	nt	nt
CC(OC(=O)c1ccccc1NCCO)C(=O)NC1CCCCC1C (stereo not drawn)	1	0	-3	-35	3	21*	19*	21*
CCN(CC)C(=O)c1cc2c(=O)n3ccccc3nc2s1	1	0	-2	2	-14	64*	64*	82*
Nc1[nH]n(-c2ccccc2)c(=O)c1N=Nc1ccc(F)cc1	nt	nt	nt	nt	-4	0	nt	nt
O=C(/C=C(\Nc1cccc(OC(F)F)c1)c1ccccc1)c1ccccc1	-2	nt	nt	nt	-1	0	nt	nt
CCCCC(=O)Nc1ccc(NC(=O)c2ccc([N+](=O)[O-])cc2)cc1OC	0	0	-1	1	-7	-1	nt	nt
Cn1c(=O)c(=O)n(C)c2cc(S(=O)(=O)N3CCN(Cc4ccc(F)cc4)CC3)ccc21	nt	nt	nt	nt	4	0	nt	nt
COc1ccccc1-c1coc2c(CN3CCC(C)CC3)c(O)ccc2c1=O	0	3	-8	-8	4	57*	64*	63*
O=C(c1nc2n(n1)C(c1ccc(Cl)cc1)C=C(c1ccccc1)N2)N1CCOCC1 (stereo not drawn)	2	-1	-3	-8	2	54*	-37	-34
CCc1cc2c(CN3CCN(Cc4ccccc4)CC3)cc(=O)oc2cc1O	1	nt	nt	1	-4	62*	21*	-15	EDANS interf=>70
Cc1ccc(-n2nc(C)c3c2NC2=C(C(=O)CC(C)(C)C2)C3c2ccccc2OCC(=O)O)cc1 (stereo not drawn)	0	0	-8	-8	0	44*	33*	35*
COCCNC(=O)/C(C#N)=C/c1c(N2CCN(c3ccc(OC)cc3)CC2)nc2c(C)cccn2c1=O	-3	2	2	24	8	15*	14*	11*	EDANS interf=>70
CCOc1ccccc1C(=O)Oc1ccc2ccc(=O)oc2c1	1	3	1	-25	-6	190*	305*	248*
O=c1cc(C(F)(F)F)c2sc(N3CCCCC3)nc2[nH]1	-9	-2	-3	0	8	38*	2	10*
Cc1cccc(NC(=O)/C(C#N)=C/c2cn(CC(=O)NCc3ccco3)c3ccccc23)c1	0	0	1	25	-6	-1	nt	nt
Cc1cc(NS(=O)(=O)c2ccc(NC(=O)Cc3ccccc3)cc2)no1	nt	nt	nt	nt	-6	-1	nt	nt
CS(=O)(=O)NN1C(=O)c2ccccc2NC1c1ccccc1F (stereo not drawn)	-1	0	-2	-6	1	35*	4	8.2*
N#Cc1cc2c(=O)n3ccccc3nc2n(CCCN2CCOCC2)c1=O	-2	3	0	-3	5	48*	44*	40*
COc1ccc(C(CNC(=O)CNC(=O)c2ccccc2Cl)N2CCCC2)cc1 (stereo not drawn)	-2	-2	-3	-5	-1	-2	nt	nt
CC[C@H](CCC(=O)N(c1ccccc1)c1ccccc1)C1CC1	nt	nt	nt	nt	-2	0	nt	nt
